The structures appear in SMILES notation. Several values for one entry are separate records, joined by “and”; a condition that tells them apart may be missing. Equal values may be shown once. In all, about 2,900 compounds were measured (“NF-kB SEAP reporter activity, fold change vs agonist alone”: median about 0.99, highest 2% from about 2.6 on). What follows is part of a selection rich in the highest values, with near analogues and random picks from the rest.

The source of these data is the supplement of paper PMC10037445.

Test [1] relates to RAW-Dual. Kind of test: NF-kB SEAP reporter activity, fold change vs agonist alone; higher = enhanced NF-kB activity. To be noted: library stock concentration (final ~1000-fold dilution): 10 mM. A digest of the protocol:
(§1)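 Reporter activity is given as fold change relative to agonist-alone wells. To measure it, 50 nL of library stock was pin-tooled onto RAW-Dual macrophages (50,000 cells/well, DMEM, 384-well plates), a PRR agonist followed 1 h later, and cells stayed at 37 °C, 5% CO2. Twenty hours on, supernatant was assayed for IRF (QuantiLuc luminescence) and NF-κB (QuantiBlue, 620 nm absorbance), and wells under 70% of agonist-control IncuCyte confluency in both mask sets were marked cytotoxic.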

Test [2] deals with RAW-Dual. As to the kind of experiment: NF-kB SEAP reporter activity, fold change vs agonist alone; cytotoxicity flag (confluency mask): cytotoxic (confluency <70% of control); higher = enhanced NF-kB activity. The method in brief: as §1
The subject of test [3] is RAW-Dual. As to the kind of experiment: NF-kB SEAP reporter activity, fold change vs agonist alone; cytotoxicity flag (confluency mask): not cytotoxic; higher = enhanced NF-kB activity. The method in brief: as §1
Where [4] appears, read: cytotoxicity flag (confluency mask): cytotoxic (confluency <70% of control), agonist: Imiquimod (TLR7) […].
Setting [5] is: cytotoxicity flag (confluency mask): cytotoxic (confluency <70% of control), agonist: MPLA (TLR4) […].
[6] abbreviates: agonist: ODN 1826 (TLR9) 0.5 ug/mL.
Where [7] appears, read: agonist: Pam2CSK4 (TLR2/6) 0.1 ug/mL.
[8] abbreviates: agonist: Pam3CSK4 (TLR2/1) 0.1 ug/mL.
[9] abbreviates: cytotoxicity flag (confluency mask): not cytotoxic, agonist: Imiquimod (TLR7) […].
Setting [10] is: cytotoxicity flag (confluency mask): not cytotoxic, agonist: MPLA (TLR4) […].

Turning to `C=C(Cc1ccccc1Cl)C(=O)OCC`, the “NF-kB SEAP reporter activity” value was determined as 0.73 with RAW-Dual [1] (setting [4]) and 0.891 in the test on RAW-Dual [1] (setting [5]).

For `C=C(Cc1ccccc1Cl)C(=O)OCC` (library stock concentration (final ~1000-fold dilution): 10 mM), the “NF-kB SEAP reporter activity” value in the test with RAW-Dual [2] (agonist: LPS (TLR4) 0.1 ug/mL) amounted to 0.636; in the test on RAW-Dual [2] (setting [6]), 0.588; in the test with RAW-Dual [2] (setting [7]), 0.682; in the test on RAW-Dual [2] (setting [8]), 0.806.

Regarding `COc1cc2nccc(Oc3ccc(NC(=O)C4(C(=O)Nc5ccc(F)cc5)CC4)cc3)c2cc1OC.O=C(O)CC(O)C(=O)O` (library stock concentration (final ~1000-fold dilution): 10 mM), the “NF-kB SEAP reporter activity” value was found to be 0.861 in the test on RAW-Dual [3] (agonist: LPS (TLR4) 0.1 ug/mL), 0.525 in the test on RAW-Dual [3] (setting [6]), 0.284 in the test on RAW-Dual [3] (setting [7]) and 0.277 with RAW-Dual [3] (setting [8]).

Turning to `Cn1cc(-c2cc(Oc3cc(F)c(NC(=O)C4(C(=O)Nc5ccccc5)CC4)cc3F)ccn2)cn1`, the “NF-kB SEAP reporter activity” value came to 0.974 with RAW-Dual [1] (setting [9]) and 1.71 in the test with RAW-Dual [1] (setting [10]).

Regarding `Cn1cc(-c2cc(Oc3cc(F)c(NC(=O)C4(C(=O)Nc5ccccc5)CC4)cc3F)ccn2)cn1` (library stock concentration (final ~1000-fold dilution): 10 mM), the “NF-kB SEAP reporter activity” value in the test on RAW-Dual [3] (agonist: LPS (TLR4) 0.1 ug/mL) came out at 3.09; with RAW-Dual [3] (setting [6]), 0.863; in the test on RAW-Dual [3] (setting [7]), 0.629; in the test on RAW-Dual [3] (setting [8]) it was 0.98.

`COc1cc2nccc(Oc3ccc(NC(=O)C4(C(=O)Nc5ccc(F)cc5)CC4)cc3)c2cc1OC.O=C(O)CC(O)C(=O)O`: the figures for the “NF-kB SEAP reporter activity” value in the test on RAW-Dual [1] (setting [9]) and in the test with RAW-Dual [1] (setting [10]) were 0.796 and 0.939, respectively.

In the case of `COCCNCc1ccc(-c2cc3nccc(Oc4ccc(NC(=O)C5(C(=O)Nc6ccc(F)cc6)CC5)cc4F)c3s2)nc1`, the “NF-kB SEAP reporter activity” value in the test with RAW-Dual [1] (setting [9]) stood at 0.327; with RAW-Dual [1] (setting [10]), 0.388.

For `COCCNCc1ccc(-c2cc3nccc(Oc4ccc(NC(=O)C5(C(=O)Nc6ccc(F)cc6)CC5)cc4F)c3s2)nc1` (library stock concentration (final ~1000-fold dilution): 10 mM), the “NF-kB SEAP reporter activity” value with RAW-Dual [3] (agonist: LPS (TLR4) 0.1 ug/mL) came to 0.36; with RAW-Dual [3] (setting [6]), 0.205; with RAW-Dual [3] (setting [7]), 0.0909; in the test with RAW-Dual [3] (setting [8]), 0.149.

Consider `COc1ccc2cc1Oc1ccc(cc1)CC1c3cc(c(OC)cc3CCN1C)Oc1c(O)c(OC)cc3c1C(C2)N(C)CC3` (stereo not drawn) (library stock concentration (final ~1000-fold dilution): 10 mM), for which the “NF-kB SEAP reporter activity” value is 1.81 in the test with RAW-Dual [2] (agonist: LPS (TLR4) 0.1 ug/mL), 0.241 in the test on RAW-Dual [2] (setting [6]), 2.15 in the test with RAW-Dual [2] (setting [7]) and 1.31 in the test with RAW-Dual [2] (setting [8]).

Consider `COc1ccc2cc1Oc1ccc(cc1)CC1c3cc(c(OC)cc3CCN1C)Oc1c(O)c(OC)cc3c1C(C2)N(C)CC3` (stereo not drawn), for which the “NF-kB SEAP reporter activity” value stood at 0.618 with RAW-Dual [1] (setting [4]) and 2.39 with RAW-Dual [1] (setting [5]).

For `O=C1C(CCC(O)c2ccc(F)cc2)C(c2ccc(O)cc2)N1c1ccc(F)cc1` (stereo not drawn) (library stock concentration (final ~1000-fold dilution): 10 mM), the “NF-kB SEAP reporter activity” value was determined as 1.42 in the test with RAW-Dual [3] (agonist: LPS (TLR4) 0.1 ug/mL), 0.665 in the test on RAW-Dual [3] (setting [6]), 0.889 in the test with RAW-Dual [3] (setting [7]) and 0.589 in the test with RAW-Dual [3] (setting [8]).

For `O=C1C(CCC(O)c2ccc(F)cc2)C(c2ccc(O)cc2)N1c1ccc(F)cc1` (stereo not drawn), the figures for the “NF-kB SEAP reporter activity” value in the test with RAW-Dual [1] (setting [9]) and with RAW-Dual [1] (setting [10]) were 0.952 and 1.38, respectively.

`CC1(C)SC2CC(=O)N2C1C(=O)OCOC(=O)C1N2C(=O)C(NC(=O)C(N)c3ccccc3)C2S(=O)(=O)C1(C)C.Cc1ccc(S(=O)(=O)O)cc1` (stereo not drawn) (library stock concentration (final ~1000-fold dilution): 10 mM): the “NF-kB SEAP reporter activity” value in the test on RAW-Dual [3] (agonist: LPS (TLR4) 0.1 ug/mL) is 1.26; with RAW-Dual [3] (setting [6]), 0.797; in the test with RAW-Dual [3] (setting [7]), 1.02; with RAW-Dual [3] (setting [8]) it was 0.873.

As for `CC1(C)SC2CC(=O)N2C1C(=O)OCOC(=O)C1N2C(=O)C(NC(=O)C(N)c3ccccc3)C2S(=O)(=O)C1(C)C.Cc1ccc(S(=O)(=O)O)cc1` (stereo not drawn), in the test on RAW-Dual [1] (setting [10]), the “NF-kB SEAP reporter activity” value was 1.02.

Regarding `CN1C(CC(=O)c2ccccc2)CCCC1CC(O)c1ccccc1.Cl` (stereo not drawn) (library stock concentration (final ~1000-fold dilution): 10 mM), the “NF-kB SEAP reporter activity” value with RAW-Dual [3] (agonist: LPS (TLR4) 0.1 ug/mL) was 1.18; in the test on RAW-Dual [3] (setting [6]) it was 0.669; in the test with RAW-Dual [3] (setting [7]) it was 0.9; in the test with RAW-Dual [3] (setting [8]), 1.15.

On to `CN1C(CC(=O)c2ccccc2)CCCC1CC(O)c1ccccc1.Cl` (stereo not drawn), for which the “NF-kB SEAP reporter activity” value in the test with RAW-Dual [1] (setting [9]) was determined as 0.779; in the test on RAW-Dual [1] (setting [10]), 0.909.

As for `O=C(O)CN(CC(=O)O)c1ccccc1OCCOc1ccccc1N(CC(=O)O)CC(=O)O` (library stock concentration (final ~1000-fold dilution): 10 mM), the “NF-kB SEAP reporter activity” value was determined as 1 with RAW-Dual [3] (agonist: LPS (TLR4) 0.1 ug/mL), 0.989 with RAW-Dual [3] (setting [6]), 1.04 in the test with RAW-Dual [3] (setting [7]) and 0.872 in the test with RAW-Dual [3] (setting [8]).

Regarding `O=C(O)CN(CC(=O)O)c1ccccc1OCCOc1ccccc1N(CC(=O)O)CC(=O)O`, the “NF-kB SEAP reporter activity” value is 0.994 in the test on RAW-Dual [1] (setting [9]) and 1.01 in the test with RAW-Dual [1] (setting [10]).

With `CN1C2=C3N=c4ccccc4=C3CCN2C(=O)c2ccccc21.Cl` (library stock concentration (final ~1000-fold dilution): 10 mM), the “NF-kB SEAP reporter activity” value in the test with RAW-Dual [3] (agonist: LPS (TLR4) 0.1 ug/mL) was 1.21; in the test on RAW-Dual [3] (setting [6]) it was 0.594; with RAW-Dual [3] (setting [7]) it was 1.28; with RAW-Dual [3] (setting [8]), 1.1.

Regarding `CN1C2=C3N=c4ccccc4=C3CCN2C(=O)c2ccccc21.Cl`, the “NF-kB SEAP reporter activity” value is 0.969 in the test on RAW-Dual [1] (setting [9]) and 0.999 with RAW-Dual [1] (setting [10]).

As to `N#CCC1(n2cc(-c3ncnc4[nH]ccc34)cn2)CN(C2CCN(C(=O)c3ccnc(C(F)(F)F)c3F)CC2)C1`, the “NF-kB SEAP reporter activity” value with RAW-Dual [1] (setting [9]) turned out to be 0.89; in the test on RAW-Dual [1] (setting [10]), 0.922.

Consider `N#CCC1(n2cc(-c3ncnc4[nH]ccc34)cn2)CN(C2CCN(C(=O)c3ccnc(C(F)(F)F)c3F)CC2)C1` (library stock concentration (final ~1000-fold dilution): 10 mM), for which the “NF-kB SEAP reporter activity” value with RAW-Dual [3] (agonist: LPS (TLR4) 0.1 ug/mL) was 0.591; with RAW-Dual [3] (setting [6]), 1.09; with RAW-Dual [3] (setting [7]) it was 1.11; in the test on RAW-Dual [3] (setting [8]), 1.03.

In the case of `CCS(=O)(=O)N1CC(CC#N)(n2cc(-c3ncnc4[nH]ccc34)cn2)C1` (library stock concentration (final ~1000-fold dilution): 10 mM), the “NF-kB SEAP reporter activity” value in the test with RAW-Dual [3] (agonist: LPS (TLR4) 0.1 ug/mL) is 1.65 and 0.788; with RAW-Dual [3] (setting [6]) it was 1.96 and 2.12; in the test with RAW-Dual [3] (setting [7]), 1.19 and 1.64; in the test with RAW-Dual [3] (setting [8]), 1.77 and 2.42.

In the case of `N#CCC(C1CCCC1)n1cc(-c2ncnc3[nH]ccc23)cn1` (stereo not drawn) (library stock concentration (final ~1000-fold dilution): 10 mM), the “NF-kB SEAP reporter activity” value was 0.995 and 0.96 and 0.998 with RAW-Dual [3] (agonist: LPS (TLR4) 0.1 ug/mL); 2.7 and 1.88 and 2.86 in the test with RAW-Dual [3] (setting [6]); 1.81 and 1.49 and 1.69 with RAW-Dual [3] (setting [7]); 2.14 and 2.16 and 2.67 in the test on RAW-Dual [3] (setting [8]).
